For six compounds, outcome and AC50 results are on record in PubChem BioAssay (EPA / NIEHS).

Activity calls are given as the source filed them. Rule for the calls: active = hit-call score of the fitted dose curve at least 0.9, where 1 is the maximum; inactive = score below 0.9.

For orientation: AC50 means the concentration giving half of the maximal activity seen.

A short description of experiment [1]: ATG_CRE_CIS: Attagene CIS-FACTORIAL HepG2 Assay for human cAMP Responsive Element (CRE) binding protein 3 (AID 2282926). The following applies: HepG2 CRE cis-reporter, Attagene multiplexed mRNA; actives raise or lower the signal. In a few lines:
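Cells carrying cis-regulated reporter constructs respond through their own endogenous factors. After 24 h treatment, RNA is reverse-transcribed, amplified, labelled and sized by capillary electrophoresis; up- and down-regulation are both scored against vehicle.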

Experiment [2] deals with CCAAT/enhancer-binding protein beta (Homo sapiens) (UniProt P17676). The experiment in a line: ATG_C_EBP_CIS: Attagene CIS-FACTORIAL HepG2 Assay for human CCAAT/Enhancer Binding Protein (C/EBP) beta (AID 2282927). The following applies: HepG2 Attagene cis-factorial transcription factor reporter; actives raise or lower the signal. In a few lines:
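HepG2, transient MRTU transfection, 24 h treatment. RT-PCR plus CE fluorescence; DMSO negative control, bidirectional fit.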

Experiment [3] in a line: ATG_DR4_LXR_CIS: Attagene CIS-FACTORIAL HepG2 Assay for human Liver X Receptor (LXR), DR4 submotif (AID 2282929). The conditions noted are these: HepG2 Attagene DR4 cis-reporter, mRNA transcription; actives raise or lower the signal. The gist of the method:
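DR4 cis-reporter in HepG2, 24 h exposure. Detection: RT-PCR, 6-FAM labelling, CE fragment analysis. Endpoint fitted bidirectionally, DMSO = baseline.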

Experiment [4] can be described thus: ATG_AP_2_CIS: Attagene CIS-FACTORIAL HepG2 Assay for human Activator Protein 2 (AP-2) (AID 2282932). The following applies: HepG2 AP-2 cis-reporter, Attagene transcription factor profiling; actives raise or lower the signal. In a few lines: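 Read-out: fluorescent reporter mRNA via RT-PCR and capillary electrophoresis, 24 h post-dose in transiently transfected HepG2. Endogenous factors drive cis-promoter reporters; gain or loss of signal fitted bidirectionally against DMSO.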

Experiment [5] in a line: ATG_BRE_CIS: Attagene CIS-FACTORIAL HepG2 Assay for human Bone Morphogenetic Protein (BMP) Response Element (BRE) (AID 2282933). The following applies: HepG2 BMP response element reporter, Attagene transcription factor profiling; actives raise or lower the signal. In a few lines:
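Multiplexed cis-reporter assay, HepG2, 24 h exposure. mRNA from reporter units quantified via RT-PCR/CE; DMSO baseline; bidirectional curve fit.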

The target in experiment [6] is Transcription factor E2F1 (Homo sapiens) (UniProt Q01094). The experiment in a line: ATG_E2F_CIS: Attagene CIS-FACTORIAL HepG2 Assay for human E2F Transcription Factor 1 (AID 2282935). The conditions noted are these: HepG2 Attagene cis-reporter, E2F reporter RNA transcripts; actives raise or lower the signal. The gist of the method: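 Transient MRTU transfection of HepG2; 24 h compound exposure; RNA → oligo(dT) RT → PCR → FAM label → HpaI cut → CE fluorescence. Gain/loss of signal fit against DMSO.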
Transcription factor E2F1 (Homo sapiens), sequence (Q01094 whole entry, looked up): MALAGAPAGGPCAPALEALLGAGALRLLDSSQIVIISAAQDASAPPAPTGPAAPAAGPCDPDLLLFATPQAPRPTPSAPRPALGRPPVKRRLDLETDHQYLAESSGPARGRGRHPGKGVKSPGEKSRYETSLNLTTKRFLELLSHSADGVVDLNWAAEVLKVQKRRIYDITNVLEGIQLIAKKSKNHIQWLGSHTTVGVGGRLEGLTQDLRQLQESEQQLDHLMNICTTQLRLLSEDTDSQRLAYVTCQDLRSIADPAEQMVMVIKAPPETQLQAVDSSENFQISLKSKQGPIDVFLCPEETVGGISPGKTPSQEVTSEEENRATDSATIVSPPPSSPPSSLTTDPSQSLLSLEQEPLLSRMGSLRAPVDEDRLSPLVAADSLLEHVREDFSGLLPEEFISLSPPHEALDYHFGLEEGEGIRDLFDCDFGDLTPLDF

Experiment [7] in a line: ATG_EGR_CIS: Attagene CIS-FACTORIAL HepG2 Assay for human Early Growth Response 1 (EGR1) (AID 2282938). The conditions noted are these: HepG2 Attagene CIS-FACTORIAL EGR reporter mRNA; actives raise or lower the signal. In a few lines:
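Endpoint derived by bidirectional fitting versus DMSO vehicle. Method: cis-promoter reporter units transfected into HepG2, 24 h dosing, RNA isolation, RT-PCR with 6-FAM primer extension and HpaI digestion, then capillary electrophoresis fluorescence detection.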

A short description of experiment [8]: ATG_M_19_CIS: Attagene CIS-FACTORIAL HepG2 Assay for M19 Transcription Factor (Internal Marker) (AID 2282939). The following applies: HepG2 Attagene CIS-FACTORIAL M19 internal marker reporter; actives raise or lower the signal. The gist of the method:
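Signals come from fluorescence of labelled reporter-specific PCR fragments resolved by capillary electrophoresis, following 24 h treatment of HepG2 cells transfected with cis-promoter reporter units; activity was fitted in both directions relative to DMSO.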

The nature of experiment [9]: ATG_Ets_CIS: Attagene CIS-FACTORIAL HepG2 Assay for human Erythroblast Transformation Specific (ETS) (AID 2282941). The following applies: HepG2 ETS cis-reporter transcription, actives raise or lower the signal. In a few lines:
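Multiplexed reporter transcript profiling: HepG2, 24 h treatment, total RNA to cDNA, PCR, 6-FAM labelling, HpaI cut, capillary electrophoresis. Gain- or loss-of-signal fitted against DMSO.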

The target in experiment [10] is Hepatocyte nuclear factor 3-beta (Homo sapiens) (UniProt Q9Y261). Kind of experiment: ATG_FoxA2_CIS: Attagene CIS-FACTORIAL HepG2 Assay for human Forkhead box A2 (FOXA2) (AID 2282942). The conditions noted are these: HepG2 cis-reporter transcription factor activity, 24 h; actives raise or lower the signal. The gist of the method: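 Measured: reporter mRNA induction or loss in HepG2 transiently carrying multiple cis-regulated reporter units, 24 h after dosing. Quantified by RT-PCR plus capillary electrophoresis, normalised to DMSO.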
Hepatocyte nuclear factor 3-beta (Homo sapiens), sequence (Q9Y261 whole entry, looked up): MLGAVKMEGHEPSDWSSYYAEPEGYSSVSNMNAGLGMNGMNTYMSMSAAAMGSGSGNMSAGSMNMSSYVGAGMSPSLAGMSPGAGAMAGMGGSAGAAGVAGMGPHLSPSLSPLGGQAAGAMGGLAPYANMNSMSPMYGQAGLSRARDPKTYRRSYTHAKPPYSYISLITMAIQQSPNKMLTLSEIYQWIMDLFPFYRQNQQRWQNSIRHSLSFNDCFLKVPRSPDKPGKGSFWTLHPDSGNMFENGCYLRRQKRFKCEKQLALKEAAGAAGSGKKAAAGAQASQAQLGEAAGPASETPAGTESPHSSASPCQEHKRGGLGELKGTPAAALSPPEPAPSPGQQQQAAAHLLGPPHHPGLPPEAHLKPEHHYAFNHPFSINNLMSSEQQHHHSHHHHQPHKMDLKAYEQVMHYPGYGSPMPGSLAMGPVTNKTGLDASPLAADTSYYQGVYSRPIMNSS

Experiment [11] in a line: ATG_FoxO_CIS: Attagene CIS-FACTORIAL HepG2 Assay for human Forkhead box O (FoxO) (AID 2282943). The following applies: HepG2 Attagene cis-reporter, FoxO element, mRNA; actives raise or lower the signal. The gist of the method:
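Transfected HepG2 reporter cells exposed to test chemical for 24 h; reporter RNA measured by reverse transcription, PCR and fluorescent capillary electrophoresis; curves fitted for increases and decreases against DMSO.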

Experiment [12] can be described thus: ATG_GATA_CIS: Attagene CIS-FACTORIAL HepG2 Assay for human GATA Binding Protein (AID 2282944). The following applies: HepG2 GATA cis-element reporter, Attagene multiplex mRNA; actives raise or lower the signal. The gist of the method:
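After transfecting HepG2 cells with multiple cis-regulated reporter units, chemicals are dosed for 24 h; isolated RNA undergoes RT-PCR and fluorescent labeling before capillary electrophoresis, with activity expressed against DMSO.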

Experiment [13] in a line: ATG_GLI_CIS: Attagene CIS-FACTORIAL HepG2 Assay for human Zinc Finger Protein GLI1 (AID 2282945). The conditions noted are these: HepG2, Attagene cis-factorial reporter mRNA, GLI element; actives raise or lower the signal. In a few lines:
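Transiently transfected HepG2 cells report endogenous transcription factor activity via cis-element-driven reporter units. After 24 h compound exposure, reporter mRNA was measured by RT-PCR with capillary electrophoresis; bidirectional fitting against DMSO baseline.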

A short description of experiment [14]: ATG_M_06_CIS: Attagene CIS-FACTORIAL HepG2 Assay for M06 Transcription Factor (Internal Marker) (AID 2282950). The conditions noted are these: HepG2 Attagene CIS-FACTORIAL M06 internal marker reporter; actives raise or lower the signal. The gist of the method:
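HepG2 liver cells, 24 h exposure. Reporter transcripts from transfected cis-element constructs quantified by RT-PCR/capillary electrophoresis fluorescence. Bidirectional curve fit against DMSO.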

A short description of experiment [15]: ATG_MRE_CIS: Attagene CIS-FACTORIAL HepG2 Assay for human Metal Responsive Element (MRE) (AID 2282954). The conditions noted are these: HepG2 MRE cis-reporter transcription, Attagene multiplex; actives raise or lower the signal. In a few lines: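 RT-PCR/capillary electrophoresis readout of reporter mRNA, 24 h post-dosing, in HepG2 cells transfected with multiplexed cis-regulated reporter constructs. Gain or loss of signal fitted bidirectionally against DMSO baseline.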

Experiment [16] addresses Paired box protein Pax-6 (Homo sapiens) (UniProt P26367). The experiment in a line: ATG_Pax6_CIS: Attagene CIS-FACTORIAL HepG2 Assay for human Paired Box 6 (PAX6) (AID 2282956). The conditions noted are these: HepG2 CIS-FACTORIAL PAX6 reporter transcription, RNA readout; actives raise or lower the signal. In a few lines: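 Values derive from bidirectional curve fitting of reporter mRNA signal relative to DMSO. HepG2 cells bearing transfected cis-regulated MRTUs were exposed for 24 h; transcripts were read by RT-PCR and capillary electrophoresis.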

Experiment [17] can be described thus: ATG_PXRE_CIS: Attagene CIS-FACTORIAL HepG2 Assay for human Pregnane X Receptor Element (PXRE) (AID 2282957). The conditions noted are these: HepG2 Attagene CIS-FACTORIAL PXRE reporter, mRNA; actives raise or lower the signal. The gist of the method: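 Endogenous transcription factor activity in HepG2 was gauged through induction of reporter mRNA driven by a cis-regulating promoter element, sampled 24 h post-treatment. Activity was fitted in both directions against DMSO negative control.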

Experiment [18] can be described thus: ATG_Sox_CIS: Attagene CIS-FACTORIAL HepG2 Assay for human SRY-box transcription factor (SOX) (AID 2282960). The conditions noted are these: HepG2 Attagene cis-factorial SOX reporter, mRNA; actives raise or lower the signal. In a few lines:
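Gain- or loss-of-signal endpoint, fitted bidirectionally with DMSO as negative control. Based on reporter mRNA from transfected HepG2 cells harvested 24 h post-treatment and quantified via RT-PCR and capillary electrophoresis.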

Experiment [19] deals with Transcription factor Sp1 (Homo sapiens) (UniProt P08047). The experiment in a line: ATG_Sp1_CIS: Attagene CIS-FACTORIAL HepG2 Assay for human Specificity Protein 1 (Sp1) (AID 2282961). The conditions noted are these: HepG2 Sp1 cis-reporter transcription, actives raise or lower the signal. The gist of the method: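 Endpoint reflects endogenous Sp1 transcriptional activity, not an exogenous fusion protein: HepG2 cells with transfected cis-regulated reporters, 24 h dosing, RT-PCR/capillary electrophoresis mRNA read-out, DMSO-normalised bidirectional fit.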
Transcription factor Sp1 (Homo sapiens), sequence (P08047 whole entry, looked up, the tested form may be a part): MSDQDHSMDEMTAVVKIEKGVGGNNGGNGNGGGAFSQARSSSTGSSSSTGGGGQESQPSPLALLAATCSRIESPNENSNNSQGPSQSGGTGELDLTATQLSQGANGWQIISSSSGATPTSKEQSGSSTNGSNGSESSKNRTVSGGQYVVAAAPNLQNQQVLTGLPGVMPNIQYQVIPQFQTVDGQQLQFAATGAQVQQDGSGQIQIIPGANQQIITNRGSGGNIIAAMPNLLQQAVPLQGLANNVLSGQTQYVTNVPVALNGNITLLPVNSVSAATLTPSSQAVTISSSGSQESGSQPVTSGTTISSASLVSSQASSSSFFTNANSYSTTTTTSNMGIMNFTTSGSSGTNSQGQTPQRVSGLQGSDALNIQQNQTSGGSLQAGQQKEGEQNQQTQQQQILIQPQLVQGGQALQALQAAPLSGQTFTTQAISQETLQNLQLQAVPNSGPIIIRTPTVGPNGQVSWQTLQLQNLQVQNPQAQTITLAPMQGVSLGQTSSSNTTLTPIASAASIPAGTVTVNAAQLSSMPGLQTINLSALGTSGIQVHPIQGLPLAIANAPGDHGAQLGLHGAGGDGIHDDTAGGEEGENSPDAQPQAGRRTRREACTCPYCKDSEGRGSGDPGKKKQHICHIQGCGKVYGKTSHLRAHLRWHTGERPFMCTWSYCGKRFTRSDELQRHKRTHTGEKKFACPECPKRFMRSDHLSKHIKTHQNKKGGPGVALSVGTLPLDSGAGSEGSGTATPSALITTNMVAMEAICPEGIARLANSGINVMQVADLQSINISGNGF

The nature of experiment [20]: ATG_SREBP_CIS: Attagene CIS-FACTORIAL HepG2 Assay for human Sterol Regulatory Element Binding (SREBP) (AID 2282962). The following applies: HepG2 Attagene cis-factorial SREBP reporter, mRNA; actives raise or lower the signal. The gist of the method:
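Values derive from bidirectional curve fitting with DMSO as baseline. The underlying measurement is reporter mRNA from cis-element-regulated units in transiently transfected HepG2, quantified by RT-PCR and capillary electrophoresis after 24 h exposure.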

CCAAT/enhancer-binding protein beta (Homo sapiens), sequence (P17676 whole entry, looked up): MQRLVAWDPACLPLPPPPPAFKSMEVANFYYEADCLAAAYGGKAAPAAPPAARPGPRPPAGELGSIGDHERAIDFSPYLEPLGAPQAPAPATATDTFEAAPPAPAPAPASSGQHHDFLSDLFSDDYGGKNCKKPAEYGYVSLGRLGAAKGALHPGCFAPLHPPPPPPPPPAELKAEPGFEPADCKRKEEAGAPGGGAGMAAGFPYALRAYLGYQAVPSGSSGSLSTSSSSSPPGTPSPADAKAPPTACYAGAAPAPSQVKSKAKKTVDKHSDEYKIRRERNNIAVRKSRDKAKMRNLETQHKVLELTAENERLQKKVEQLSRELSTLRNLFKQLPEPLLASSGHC
Paired box protein Pax-6 (Homo sapiens), sequence (P26367 whole entry, looked up): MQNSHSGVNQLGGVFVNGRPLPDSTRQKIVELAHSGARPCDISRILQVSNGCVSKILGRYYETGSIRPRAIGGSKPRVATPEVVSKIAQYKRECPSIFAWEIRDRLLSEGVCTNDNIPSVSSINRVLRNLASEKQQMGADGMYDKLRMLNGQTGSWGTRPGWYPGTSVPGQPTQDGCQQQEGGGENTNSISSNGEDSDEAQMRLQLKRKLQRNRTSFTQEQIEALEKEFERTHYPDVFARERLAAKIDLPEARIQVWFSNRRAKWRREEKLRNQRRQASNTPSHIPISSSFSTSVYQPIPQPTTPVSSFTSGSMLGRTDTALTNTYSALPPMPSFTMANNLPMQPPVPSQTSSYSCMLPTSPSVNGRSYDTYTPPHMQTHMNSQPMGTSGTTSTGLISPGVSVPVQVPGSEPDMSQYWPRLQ

In the case of `O=S(=O)(O)OOS(=O)(=O)O`, the compound was called inactive in experiment [1], in experiment [2], in [3], in experiment [4], in experiment [5] and in [6]. Moreover, the result in [7], in experiment [8], in [9], in experiment [10], in experiment [11] and in experiment [12] was inactive. Also, the compound was called inactive in experiment [13], in [14], in experiment [15], in experiment [16], in experiment [18] and in experiment [19]. In [20], the outcome was inactive. For the same compound, in experiment [17], the concentration at half-maximal activity (AC50) is 56.7 µM (active).
Turning to `CC(C)C(=O)Cl`, the outcome in experiment [1], in [2], in experiment [3], in experiment [4], in [5] and in [6] was inactive. For the same compound, the outcome in [7], in experiment [8], in experiment [9], in experiment [10], in experiment [11] and in [12] was inactive. Moreover, the compound was called inactive in experiment [13], in experiment [14], in experiment [15], in experiment [16], in [17] and in experiment [18]. For the same compound, the compound was called inactive in experiment [19] and in experiment [20].
For the compound `C=CC(=O)OCCCCOC(=O)C=C`, the compound was classed as inactive in [1], in experiment [4], in [5], in experiment [6], in experiment [8] and in experiment [10]. In addition, the compound was called inactive in [12], in experiment [13], in [14] and in experiment [18]. The concentration at half-maximal activity (AC50) is 168 µM (active) in [2]; 52.4 µM (active) in [3]; 62.4 µM (active) in [7]; 77.3 µM (active) in experiment [9]; 54.7 µM (active) in experiment [11]; 64 µM (active) in [15]. In addition, the AC50 is 52.4 µM (active) in experiment [16], 158 µM (active) in [17], 26 µM (active) in experiment [19] and 80.9 µM (active) in [20].
In the case of `CCOP(=O)(OCC)Oc1ccc([N+](=O)[O-])cc1`, the compound was classed as inactive in [1], in experiment [2], in experiment [3], in experiment [4], in [5] and in experiment [6]. The call in [7], in experiment [8], in experiment [9], in [10], in experiment [11] and in [12] was inactive. Also, the outcome in [13], in experiment [14], in [15], in experiment [16], in experiment [18] and in experiment [19] was inactive. In addition, the compound was called inactive in experiment [20]. Further, the AC50 in experiment [17] is 26.8 µM (active).
For `CN(C)CCC#N`, the result in experiment [1], in experiment [2], in [3], in [4], in experiment [5] and in experiment [6] was inactive. Also, the compound was classed as inactive in experiment [7], in experiment [8], in [9], in [10], in experiment [11] and in [12]. Moreover, the call in experiment [13], in experiment [14], in [15], in experiment [16], in [17] and in experiment [18] was inactive. The compound was called inactive in experiment [19] and in [20].
In the case of `COC(=O)c1ccccc1S(=O)(=O)NC(=O)Nc1nc(C)cc(C)n1`, the compound was classed as inactive in experiment [1], in experiment [2], in experiment [3], in experiment [4], in [5] and in experiment [6]. For the same compound, the compound was classed as inactive in [7], in experiment [8], in experiment [9], in experiment [10], in experiment [11] and in experiment [12]. In addition, the call in [13], in experiment [14], in experiment [15], in experiment [16], in experiment [17] and in [18] was inactive. The call in [19] and in experiment [20] was inactive.
